We go through 39 sequences from PMC10812921, “Transcriptional Coactivator BOB1 (OBF1, OCA-B) Modulates the Specificity of DNA Recognition by the POU-Domain Factors OCT1 and OCT2 in a Monomeric Configuration”.

For the first assay, the target named is POU1 (OCT1 POU domain) (human, UniProt P14859 260-458). The assay can be described thus: EMSA-SELEX-seq; no BOB1; 20 mM Tris-HCl pH 7.6, 140 mM NaCl, 10% glycerol, 0.5 mM EDTA, 0.05% Triton X-100, 0.1 mg/mL BSA, 0.1 mg/mL poly(dI-dC), 5 mM DTT, room temperature, 20 min; high values mean tight binding. Particulars: protein: recombinant; dsDNA, one strand shown. The procedure, abridged: (§1)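 Tagged POU-domain proteins were expressed in E. coli BL21, purified under denaturing conditions and renatured. Then 30 ng was mixed with 300 ng of a PCR-amplified double-stranded random 35-nt library, with or without 28 ng coactivator protein, in 20 μL Tris–HCl pH 7.6 binding buffer for 20 min at RT. Complex bands were cut from native 6% PAGE, eluted and PCR-amplified over four rounds, then Illumina-sequenced. Binding preference is the percentage of sequenced 8-mers matching a motif pattern.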
Sequence of POU1 (OCT1 POU domain) (P14859 260-458): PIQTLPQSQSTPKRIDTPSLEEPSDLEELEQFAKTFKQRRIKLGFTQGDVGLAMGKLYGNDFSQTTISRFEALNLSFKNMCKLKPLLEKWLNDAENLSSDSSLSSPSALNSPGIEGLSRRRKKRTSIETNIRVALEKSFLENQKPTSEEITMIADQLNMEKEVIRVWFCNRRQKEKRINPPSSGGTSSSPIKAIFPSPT
On the technique in general: Mobility shift assays separate free from complexed probe on a gel.
With ATTTCAAC, the binding signal was 0.0416 % of ANNNNAAN 8-mers.

As to AATACAAT, the binding signal was 0.0797 % of ANNNNAAN 8-mers.

Turning to ACTTTAAT, the binding signal is 0.0824 % of ANNNNAAN 8-mers.

Consider AACTCAAC, for which the binding signal is 0.0168 % of ANNNNAAN 8-mers.

As to ATCATAAA, the binding signal was 0.0736 % of ANNNNAAN 8-mers.

With ATACGAAC, the binding signal is 0.0343 % of ANNNNAAN 8-mers.

As for AATCTAAC, the binding signal is 0.0328 % of ANNNNAAN 8-mers.

For AACACAAA, the binding signal is 0.0454 % of ANNNNAAN 8-mers.

Turning to ATCGTAAC, the binding signal is 0.0236 % of ANNNNAAN 8-mers.

ATGGTAAC: the binding signal was 0.0454 % of ANNNNAAN 8-mers.

On to ATCAAAAA, for which the binding signal is 0.061 % of ANNNNAAN 8-mers.

Consider AGGGTAAC, for which the binding signal was 0.0339 % of ANNNNAAN 8-mers.

For the sequence AGAGAAAA, the binding signal is 0.0702 % of ANNNNAAN 8-mers.

Regarding ATGGGAAA, the binding signal was 0.098 % of ANNNNAAN 8-mers.

Consider ACTCTAAC, for which the binding signal was 0.013 % of ANNNNAAN 8-mers.

For the sequence AAACAAAA, the binding signal is 0.156 % of ANNNNAAN 8-mers.

Take ATAGCAAC: the binding signal was 0.0183 % of ANNNNAAN 8-mers.

In the case of AAGTGAAG, the binding signal is 0.0381 % of ANNNNAAN 8-mers.

With ATTTCAAT, the binding signal is 0.238 % of ANNNNAAN 8-mers.

With AAGAAAAG, the binding signal was 0.0732 % of ANNNNAAN 8-mers.

In the case of ACAGAAAT, the binding signal was 0.0568 % of ANNNNAAN 8-mers.

On to AAGGTAAC, for which the binding signal was 0.0313 % of ANNNNAAN 8-mers.

Turning to AGGGCAAT, the binding signal is 0.0442 % of ANNNNAAN 8-mers.

With ATGCAAAC, the binding signal is 0.543 % of ANNNNAAN 8-mers.

With AGATAAAA, the binding signal was 0.0542 % of ANNNNAAN 8-mers.

On to AACGGAAT, for which the binding signal is 0.0698 % of ANNNNAAN 8-mers.

Regarding AGGGTAAA, the binding signal was 0.0706 % of ANNNNAAN 8-mers.

Regarding AACATAAA, the binding signal is 0.101 % of ANNNNAAN 8-mers.

On to AATCGAAC, for which the binding signal is 0.0366 % of ANNNNAAN 8-mers.

On to ACAAAAAT, for which the binding signal was 0.0938 % of ANNNNAAN 8-mers.

With ATAGTAAG, the binding signal was 0.0633 % of ANNNNAAN 8-mers.

In the case of ATACAAAT, the binding signal is 0.318 % of ANNNNAAN 8-mers.

As for AGAGTAAG, the binding signal is 0.0305 % of ANNNNAAN 8-mers.

Take ATGGAAAG: the binding signal is 0.148 % of ANNNNAAN 8-mers.

Turning to ACTGGAAC, the binding signal was 0.0168 % of ANNNNAAN 8-mers.

As to ATTTCAAG, the binding signal is 0.0542 % of ANNNNAAN 8-mers.

For the sequence AGAAGAAG, the binding signal was 0.029 % of ANNNNAAN 8-mers.

As for AGGTGAAG, the binding signal is 0.04 % of ANNNNAAN 8-mers.

As for ATCCGAAG, the binding signal was 0.0275 % of ANNNNAAN 8-mers.

Another assay addresses T1, POU2 (OCT2 POU domain) (human, UniProt P09086 175-386).
T1 sequence: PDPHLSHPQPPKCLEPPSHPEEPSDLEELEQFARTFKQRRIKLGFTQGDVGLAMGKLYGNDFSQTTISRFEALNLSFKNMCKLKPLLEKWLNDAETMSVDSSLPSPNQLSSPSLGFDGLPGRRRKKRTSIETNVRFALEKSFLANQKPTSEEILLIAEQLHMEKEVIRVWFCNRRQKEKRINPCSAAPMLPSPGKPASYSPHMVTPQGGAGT
The assay is described as above. Particulars: protein: recombinant; dsDNA, one strand shown. Summed up: as §1
For ATTTCAAC, the binding signal is 0.0414 % of ANNNNAAN 8-mers.

Consider AATACAAT, for which the binding signal was 0.107 % of ANNNNAAN 8-mers.

Regarding ACTTTAAT, the binding signal is 0.103 % of ANNNNAAN 8-mers.

For AACTCAAC, the binding signal was 0.0288 % of ANNNNAAN 8-mers.

On to ATCATAAA, for which the binding signal is 0.0944 % of ANNNNAAN 8-mers.

For ATACGAAC, the binding signal is 0.0345 % of ANNNNAAN 8-mers.

Turning to AATCTAAC, the binding signal is 0.0339 % of ANNNNAAN 8-mers.

Consider AACACAAA, for which the binding signal was 0.0443 % of ANNNNAAN 8-mers.

With ATCGTAAC, the binding signal was 0.0288 % of ANNNNAAN 8-mers.

For the sequence ATGGTAAC, the binding signal is 0.0621 % of ANNNNAAN 8-mers.

With ATCAAAAA, the binding signal is 0.0702 % of ANNNNAAN 8-mers.

Consider AGGGTAAC, for which the binding signal was 0.0328 % of ANNNNAAN 8-mers.

Regarding AGAGAAAA, the binding signal is 0.065 % of ANNNNAAN 8-mers.

Take ATGGGAAA: the binding signal is 0.1 % of ANNNNAAN 8-mers.

In the case of ACTCTAAC, the binding signal is 0.015 % of ANNNNAAN 8-mers.

AAACAAAA: the binding signal is 0.115 % of ANNNNAAN 8-mers.

For the sequence ATAGCAAC, the binding signal was 0.0184 % of ANNNNAAN 8-mers.

On to AAGTGAAG, for which the binding signal was 0.0409 % of ANNNNAAN 8-mers.

On to ATTTCAAT, for which the binding signal is 0.268 % of ANNNNAAN 8-mers.

With AAGAAAAG, the binding signal was 0.0633 % of ANNNNAAN 8-mers.

Take ACAGAAAT: the binding signal is 0.0633 % of ANNNNAAN 8-mers.

In the case of AAGGTAAC, the binding signal was 0.0293 % of ANNNNAAN 8-mers.

On to AGGGCAAT, for which the binding signal was 0.0558 % of ANNNNAAN 8-mers.

On to ATGCAAAC, for which the binding signal was 0.445 % of ANNNNAAN 8-mers.

For the sequence AGATAAAA, the binding signal was 0.057 % of ANNNNAAN 8-mers.

Regarding AACGGAAT, the binding signal is 0.0949 % of ANNNNAAN 8-mers.

With AGGGTAAA, the binding signal is 0.0857 % of ANNNNAAN 8-mers.

As for AACATAAA, the binding signal is 0.125 % of ANNNNAAN 8-mers.

On to AATCGAAC, for which the binding signal is 0.0334 % of ANNNNAAN 8-mers.

Take ACAAAAAT: the binding signal was 0.0667 % of ANNNNAAN 8-mers.

On to ATAGTAAG, for which the binding signal was 0.0806 % of ANNNNAAN 8-mers.

As for ATACAAAT, the binding signal is 0.269 % of ANNNNAAN 8-mers.

In the case of AGAGTAAG, the binding signal was 0.0466 % of ANNNNAAN 8-mers.

For ATGGAAAG, the binding signal was 0.112 % of ANNNNAAN 8-mers.

Turning to ACTGGAAC, the binding signal was 0.0207 % of ANNNNAAN 8-mers.

For the sequence ATTTCAAG, the binding signal was 0.0495 % of ANNNNAAN 8-mers.

With AGAAGAAG, the binding signal was 0.0547 % of ANNNNAAN 8-mers.

Turning to AGGTGAAG, the binding signal was 0.0386 % of ANNNNAAN 8-mers.

On to ATCCGAAG, for which the binding signal is 0.0299 % of ANNNNAAN 8-mers.

In the next assay the target is POU1 (OCT1 POU domain);BOB1 (OBF1, OCA-B) (human;human, UniProt P14859;Q16633 260-458;1-256, |). Briefly: EMSA-SELEX-seq; with BOB1 (ternary complex band); 20 mM Tris-HCl pH 7.6, 140 mM NaCl, 10% glycerol, 0.5 mM EDTA, 0.05% Triton X-100, 0.1 mg/mL BSA, 0.1 mg/mL poly(dI-dC), 5 mM DTT, room temperature, 20 min; high values mean tight binding. Particulars: protein: recombinant;recombinant; copies: 1;1; dsDNA, one strand shown. Summed up: as §1
Consider ATTTCAAC, for which the binding signal is 0.041 % of ANNNNAAN 8-mers.

AATACAAT: the binding signal is 0.0663 % of ANNNNAAN 8-mers.

Turning to ACTTTAAT, the binding signal was 0.0558 % of ANNNNAAN 8-mers.

For the sequence AACTCAAC, the binding signal is 0.0172 % of ANNNNAAN 8-mers.

As for ATCATAAA, the binding signal is 0.0425 % of ANNNNAAN 8-mers.

Take ATACGAAC: the binding signal was 0.032 % of ANNNNAAN 8-mers.

Take AATCTAAC: the binding signal is 0.0316 % of ANNNNAAN 8-mers.

Turning to AACACAAA, the binding signal was 0.0648 % of ANNNNAAN 8-mers.

For the sequence ATCGTAAC, the binding signal is 0.0238 % of ANNNNAAN 8-mers.

Consider ATGGTAAC, for which the binding signal is 0.0316 % of ANNNNAAN 8-mers.

As to ATCAAAAA, the binding signal was 0.0851 % of ANNNNAAN 8-mers.

For the sequence AGGGTAAC, the binding signal is 0.0343 % of ANNNNAAN 8-mers.

For the sequence AGAGAAAA, the binding signal is 0.0574 % of ANNNNAAN 8-mers.

Consider ATGGGAAA, for which the binding signal is 0.118 % of ANNNNAAN 8-mers.

Take ACTCTAAC: the binding signal is 0.0187 % of ANNNNAAN 8-mers.

Regarding AAACAAAA, the binding signal was 0.256 % of ANNNNAAN 8-mers.

Take ATAGCAAC: the binding signal was 0.0207 % of ANNNNAAN 8-mers.

For the sequence AAGTGAAG, the binding signal is 0.0386 % of ANNNNAAN 8-mers.

As for ATTTCAAT, the binding signal is 0.174 % of ANNNNAAN 8-mers.

Consider AAGAAAAG, for which the binding signal was 0.0905 % of ANNNNAAN 8-mers.

Consider ACAGAAAT, for which the binding signal is 0.0472 % of ANNNNAAN 8-mers.

As to AAGGTAAC, the binding signal is 0.0234 % of ANNNNAAN 8-mers.

With AGGGCAAT, the binding signal was 0.0457 % of ANNNNAAN 8-mers.

On to ATGCAAAC, for which the binding signal was 1.35 % of ANNNNAAN 8-mers.

Turning to AGATAAAA, the binding signal is 0.0597 % of ANNNNAAN 8-mers.

In the case of AACGGAAT, the binding signal was 0.0601 % of ANNNNAAN 8-mers.

Consider AGGGTAAA, for which the binding signal was 0.0679 % of ANNNNAAN 8-mers.

As for AACATAAA, the binding signal is 0.0527 % of ANNNNAAN 8-mers.

For the sequence AATCGAAC, the binding signal was 0.0347 % of ANNNNAAN 8-mers.

Turning to ACAAAAAT, the binding signal was 0.114 % of ANNNNAAN 8-mers.

In the case of ATAGTAAG, the binding signal was 0.0656 % of ANNNNAAN 8-mers.

In the case of ATACAAAT, the binding signal was 0.526 % of ANNNNAAN 8-mers.

Turning to AGAGTAAG, the binding signal was 0.039 % of ANNNNAAN 8-mers.

Consider ATGGAAAG, for which the binding signal was 0.199 % of ANNNNAAN 8-mers.

As to ACTGGAAC, the binding signal was 0.0183 % of ANNNNAAN 8-mers.

As to ATTTCAAG, the binding signal is 0.055 % of ANNNNAAN 8-mers.

For AGAAGAAG, the binding signal was 0.0379 % of ANNNNAAN 8-mers.

AGGTGAAG: the binding signal was 0.0339 % of ANNNNAAN 8-mers.

With ATCCGAAG, the binding signal is 0.0304 % of ANNNNAAN 8-mers.
